# Assay outcomes: PubChem, several laboratories
# CendR NRP1 mod: NRP-1/CendR interaction modulation. O14786. FAM-RPARPAR peptide binding to NRP-1, fluorescence polarization. inhibition, % at 25 µM. hit rate 0.85% among 360,000;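 active = inhibition or corrected inhibition above about 18%, plus a signal ratio from 0.5 to 1.5, limit read from the data, passing the limit was not always enough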
# VLA-4 inh: inhibition in a human VLA-4 binding assay; P13612; VLA-4 expressing cells, ligand binding flow cytometry; inhibition, % (about 7 µM as worked out from the volumes in the protocol); hit rate 0.2% among 330,000; AID 2557; in the data active = inhibition above about 50%
# A3G deaminase: blocks human APOBEC3G single-stranded DNA deamination | Q9HC16 | recombinant A3G, ssDNA deamination FAM/TAMRA fluorescence | inhibition, % at 20 µM | hit rate 0.28% among 330,000;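 active = inhibition of at least 40% at 20 µM, with no more than 30% in the related APOBEC3A deaminase screen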;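 note: plate controls were DMSO wells with A3G for no effect and wells lacking A3G enzyme for full effect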
# Target sequence (Q9HC16 whole entry, looked up): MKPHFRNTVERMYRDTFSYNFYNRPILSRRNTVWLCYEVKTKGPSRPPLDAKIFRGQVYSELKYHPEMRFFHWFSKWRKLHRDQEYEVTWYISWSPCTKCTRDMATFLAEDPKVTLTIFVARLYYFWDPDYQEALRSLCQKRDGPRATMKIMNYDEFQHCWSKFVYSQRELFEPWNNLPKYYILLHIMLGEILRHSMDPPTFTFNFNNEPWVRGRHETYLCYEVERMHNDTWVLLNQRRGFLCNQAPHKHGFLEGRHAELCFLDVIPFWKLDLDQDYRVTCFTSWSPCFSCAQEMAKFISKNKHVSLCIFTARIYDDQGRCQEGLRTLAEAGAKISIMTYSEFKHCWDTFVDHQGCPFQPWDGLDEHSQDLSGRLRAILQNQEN
# APOBEC3A inh: human APOBEC3A DNA deaminase inhibition; recombinant A3A, FAM/TAMRA ssDNA deamination fluorescence; P31941; inhibition, % at 20 µM; hit rate 0.41% among 330,000; AID 493011;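 active = at least 40% inhibition at 20 µM here, with at most 30% in a related deaminase screen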;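 note: plate controls were A3A with DMSO for no effect and wells lacking A3A enzyme for full effect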
# Target sequence (P31941 whole entry, looked up): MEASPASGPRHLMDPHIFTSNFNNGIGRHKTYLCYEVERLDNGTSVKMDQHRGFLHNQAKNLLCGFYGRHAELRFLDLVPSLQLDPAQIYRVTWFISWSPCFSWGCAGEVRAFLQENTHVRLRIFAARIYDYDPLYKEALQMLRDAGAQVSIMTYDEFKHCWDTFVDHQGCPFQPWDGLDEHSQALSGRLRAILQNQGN
# beta cell repl: induces beta-cell replication in MIN6 cells | MIN6 cells proliferation, ATPlite luminescence, 48 h; cells starved in 0.2% serum; 100% = growth in 10% serum | proliferation, % at 10 µM | hit rate 0.29% among 330,000 | AID 2380;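 active = compounds whose signal lies at least 3.5 SD above the mean of all wells on their plate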;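 note: 0% = DMSO-treated cells in low-serum medium and 100% = 10% serum control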
# VLA-4 allo CP: human VLA-4 allosteric modulation in cherry picked compounds. shares compounds with VLA-4 inh. U937 cells, HUTS-21 LIBS mAb binding, flow cytometry; LDV ligand present at threefold Kd. inhibition, % at 6.7 µM. hit rate 2% among 1,300. AID 2813; in the data active = inhibition above about 40%;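 note: 0% = ligand without compound and 100% = no ligand background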
# * marks the source's active call; other numbers are inactive results; x = no result shown. Most compounds without a hit are left out; they make up all but 1.8% or so of the library.
SMILES,CendR NRP1 mod,VLA-4 inh,A3G deaminase,APOBEC3A inh,beta cell repl,VLA-4 allo CP
CCC(=O)c1cn(CC(=O)Nc2ccc(C)cc2C)c2ccccc12,-3.8,-1.1,-2.0,-4.4,-0.2,0.0
Cc1cc(C(=O)N/N=C/c2ccc(Br)o2)n[nH]1,4.7,11.2,-2.0,-0.5,3.1,x
Nn1nnc2ccccc21,1.2,56.1*,-6.0,3.5,-0.2,-3.0
CSc1ccccc1C(=O)C1CCCN(S(=O)(=O)N(C)C)C1 (centres undefined),2.1,51.5*,-1.0,2.0,0.0,-10.4
CCN1CCN(c2cc(C)c3cc(NC(=O)c4ccc5c(c4)OCO5)ccc3n2)CC1,0.5,-0.2,-2.4,0.9,-6.3,x
Cc1ccc(NC(=O)CN(c2ccc(C)cc2)S(=O)(=O)c2cccc3nonc23)cc1,-13.8,26.9,2.2,-1.1,0.0,0.0
CCOC(=O)C1=C(C)C2C3C(=O)N(c4ccc(C)cc4C)C(=O)C3C1(C)C1C(=O)N(c3ccc(C)cc3C)C(=O)C21 (centres undefined),0.0,43.0,-8.0,-1.5,0.7,-8.5
O=C(CCc1ccc(S(=O)(=O)N2CCOCC2)cc1)Nc1ccccc1F,-78.5,56.2*,-3.8,-4.8,-1.8,2.0
CCN(Cc1ccccc1)C(=O)Cn1c(=O)n(CCC(=O)N2CCCCC2)c(=O)c2sccc21,3.5,15.6,-5.9,-1.8,1.8,x
CC1(C)O[C@@H]2[C@H](O1)[C@@H](COS(=O)(=O)O)O[C@H]2n1cnc2c(N)ncnc21,x,-14.7,-1.0,0.3,-2.8,x
C=C(C)Cn1c(CCn2c3ccccc3c3ccccc32)n[nH]c1=S,1.1,30.7,-7.4,-3.2,-0.7,x
CCOC(=O)CSc1ccc2nnc(-c3cccs3)n2n1,12.6,51.0*,-3.0,1.6,2.7,15.7
Cc1cn(-c2cc(C(=O)Nc3ccc(C)c(NC(=O)N4CCNC4=O)c3)cc(C(F)(F)F)c2)cn1,-4.2,59.4*,-4.3,-1.6,-4.7,-25.3
C[C@H](Cc1ccccc1)Nc1ncnc2c1ncn2[C@@H]1O[C@H](CO)[C@@H](O)[C@H]1O,-8.6,59.0*,1.8,3.0,-1.9,3.8
CSc1ccc(/C=N/n2c(C3CCCCC3)n[nH]c2=S)cc1,4.4,4.4,-9.1,-5.1,-2.5,x
COc1ccc(NC(=O)Cn2cc(C(C)=O)c3ccccc32)cc1,-2.6,6.7,0.6,-3.8,0.4,3.5
C=CCC[C@H](Cc1ccc(F)cc1)C(=O)OC[C@@H](C)NC(=O)[C@@H](CC=C)CC(=O)N[C@@H](CO)Cc1ccccc1,-5.8,63.1*,-5.8,-4.0,-3.4,-0.8
C=CCN1c2ccccc2[C@]23C[C@@H](C(=O)OC)N(C(C)=O)C2=NC(C(=O)OC)=C(C(=O)OC)[C@H]13,-4.4,1.3,-12.9,-5.5,-3.7,x
C/C(=N\Nc1ccc([N+](=O)[O-])cc1[N+](=O)[O-])c1cccnc1,1.1,45.4,-3.3,-1.7,2.2,-17.5
CCN(C[C@H]1N[C@@](Cc2ccccc2)(C(=O)OC)[C@H]2C(=O)N(Cc3ccccc3)C(=O)[C@@H]12)C(=O)C1CCCCC1,-0.2,8.8,-0.8,-0.4,-4.5,-4.2
Cc1ccc(NC(=O)c2cc(S(=O)(=O)N3CCCCC3)ccc2N2CCOCC2)cc1S(=O)(=O)N(C)C,20.9,x,x,x,x,-0.1
C[C@H](C(=O)NCc1ccccc1)C(=O)c1ccccc1,-1.3,-16.8,-3.2,-0.1,-0.2,x
Cc1cc(C)cc(N(CC(=O)Nc2ccc(Br)cc2)S(=O)(=O)c2c(C)[nH]c(=O)[nH]c2=O)c1,2.0,2.2,-8.7,-9.7,2.8,12.3
Cc1nn(C)c(C)c1S(=O)(=O)N(CC(=O)Nc1ccc2c(c1)OCO2)c1ccc(C(C)C)cc1,-6.4,-12.0,0.6,-0.3,-1.1,-1.6
COc1ccc(-c2sc3ccc(OC)cc3c2-c2ccc(OCCN3CCOCC3)cc2)cc1,3.7,x,2.0,3.3,x,0.7
SMILES,CendR NRP1 mod,VLA-4 inh,A3G deaminase,APOBEC3A inh,beta cell repl,VLA-4 allo CP
CC(=O)c1ccc(Nc2nc(-c3ccccc3)nc3ccccc23)cc1,-9.3,x,x,x,x,x
CC(OC(=O)C(C)N1C(=O)C2C3C=CC(C4CC34)C2C1=O)C(=O)c1ccccc1 (centres undefined),-15.2,58.3*,-5.2,-0.5,0.0,-11.8
CC(C)=CCc1c(O)ccc2c1OC(c1ccc(O)c(O)c1)CC2=O (centres undefined),-15.9,16.5,-11.5,-3.3,-3.0,x
CCCS(=O)(=O)NC(=O)C1(C)CCN(C(=O)c2ccc(F)c(C)c2)C1 (centres undefined),-1.4,x,x,x,x,x
CC(C)(C)N(Cc1ccccc1)C(=O)CN1C(=O)c2ccccc2C1=O,-5.0,-6.4,-9.2,-3.5,-1.2,x
COc1ccc(C(=O)OCC(=O)Nc2cc(C)c(C)cc2[N+](=O)[O-])cc1,-11.3,53.8*,1.1,1.7,5.1,-0.1
CNc1nc(OCCNC(=O)Nc2ccccc2)nc(N2CCOCC2)n1,3.7,58.8*,-7.4,-1.9,-2.1,0.7
O=C(CNc1ccccc1)N/N=C/c1c(O)ccc2ccccc12,-19.8,50.3*,0.1,2.6,-4.0,-2.8
C=CCNc1ncnc2c1cnn2-c1cccc(C)c1,6.2,65.6*,-6.8,-0.7,-3.8,5.7
COc1cccc(-c2sc3ccc(OC)cc3c2-c2ccc(OCCN3CCCC3)cc2)c1,3.6,x,4.8,0.8,x,11.8
Cn1cc(C(c2ccccc2OCC(=O)O)c2cn(C)c3ccccc23)c2ccccc21,2.6,-22.0,-4.4,-2.2,-0.3,x
COc1ccc(-c2sc3ccccc3c2-c2ccc(OCCN3CCCCC3)cc2)cc1,6.9,6.3,-7.9,-4.2,-5.1,6.7
COc1ccccc1NC(=O)CN(c1ccc(C)cc1)S(=O)(=O)c1c(C)n[nH]c1C,11.9,-7.5,-6.8,-5.9,0.9,-0.8
CC(C)(C)c1cc(S(=O)(=O)CCc2ccncc2)cc(C(C)(C)C)c1F,-3.4,5.2,1.4,4.0,0.0,x
COc1cccc(NC(=O)[C@H](NC(=O)[C@@H]2Cc3ccccc3CN2)c2ccccc2)c1,-8.7,-2.9,-5.0,-4.6,-0.4,x
Cc1ccc(CNC(=O)COc2cc(O)c3c(c2)OC(C)(C)CC3=O)cc1,-2.9,5.5,3.7,1.7,-4.0,x
COc1cc(NC(=O)c2cc(S(=O)(=O)N3CCCCC3)ccc2N2CCOCC2)cc(OC)c1OC,3.9,x,x,x,x,0.0
COc1ccn(C2CCCCO2)c(=O)n1 (centres undefined),16.1,x,x,x,x,x
COC(=O)COc1ccc(S(=O)(=O)N2CCN(c3ccc(F)cc3)CC2)cc1,-9.7,9.7,-4.6,-2.8,-4.3,x
O=C(NCC(c1ccco1)N1CCCC1)c1ccccc1Sc1ccc(C(F)(F)F)cc1[N+](=O)[O-] (centres undefined),5.8,35.7,-6.5,-1.9,-5.9,x
CC(=O)c1ccc(NC(=O)COC(=O)c2ccc(F)cc2F)cc1,1.0,10.8,-7.7,1.3,0.0,-2.1
COc1cccc(-c2sc3ccccc3c2-c2ccc(OCCN3CCCCC3)cc2)c1,8.2,44.6,-4.6,1.7,-6.1,19.7
